Experimental data published in PubChem BioAssay (NCI).
Compounds without any hit were thinned out: in the full panel of roughly 79,000, 15% have a hit. Activity calls are given as the source filed them. Rule as the data show it: active = growth inhibition above about 70%; inactive = the rest. Where a SMILES comes first, the peptide text is derived from it. [ ]: non-standard residue; d: D form. ξ: configuration not given here. ξD = NC(CC(=O)O)C(=O)O

Experiment: NCI Yeast Anticancer Drug Screen. Data for the mec2-1 strain (AID 157)
Settings: S. cerevisiae mec2-1 strain, at 50.0 µM, active compounds read high
Method in brief: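 Readout is yeast growth inhibition, normalised to vehicle-treated controls, in the mec2-1 strain exposed to compound.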

Structure (SMILES)	growth inhibition
CSc1nc(C)c(C(=O)CCN2CCN(c3ccccn3)CC2)s1	78% (active)
Cc1cc(C(=O)c2ccc(Cl)cc2)ccc1O	57.5% (inactive)
O=C(c1ccccc1)C(Br)C(Br)c1ccccc1 (stereo not drawn)	98.8% (active)
CCCCCCN(CCCCCC)CCCNc1nccc2ccccc12	36.5% (inactive)
CCCCCCCCCCCC[S+](C)CC(=O)[O-] (stereo not drawn)	48.8% (inactive)
COC(=O)C(=[N+]=[N-])C(=O)c1ccc([N+](=O)[O-])o1	55.5% (inactive)
Cc1c(O)ccc(SC#N)c1C	83.8% (active)
Oc1c(Cl)cc(Cl)cc1C(c1cc(Cl)cc(Cl)c1O)C(Cl)(Cl)Cl	99.5% (active)
CCCCCCCCCCCCNCCCc1ccccc1	99.2% (active)
Nc1ccc(C(=O)/C=C/c2ccccc2)cc1	85.3% (active)
NCC(=O)NC(CC(=O)O)C(=O)O (stereo not drawn) (H-Gly-[ξD]-OH)	9.15% (inactive)
CN(C)c1ccc(C(=C2C=CC(=[N+](C)C)C=C2)c2ccc(N(C)C)cc2)cc1	95% (active)
O=C1c2ccccc2Cc2cccc(Cl)c21	24.3% (inactive)
O=C/C=C/c1ccc([N+](=O)[O-])cc1	83.5% (active)
O=C1c2ccccc2C(=O)c2c(O)c(Cl)cc(O)c21	1.3% (inactive)
CN1CSC(=S)N(Cc2ccccc2)C1	87.8% (active)
CC(O)C(O)C(O)C(O)C(O)C(=O)NNc1ccccc1 (stereo not drawn)	52.6% (inactive)
Cn1c(COC(=O)NC2CCCCC2)c(COC(=O)NC2CCCCC2)c2ccc3cc(Cl)c(Cl)cc3c21	23.2% (inactive)
